Rab9 promoter act = activators of Rab9 promoter | Huh7 Rab9 promoter-luciferase reporter, luminescence, 24 h | 320,000 tested, 2.8% active | Potency, µM (top dose mostly 9.22 µM), for inactives: at the top dose activation, negative = inhibition, most hits filed as activators; note: % of control where 0% means no effect; nearly all actives have a fitted effect of over 60% in size
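Stable Rab9-luc Huh7, 1500 cells/well, 2 h settle; cmpd in DMSO, 24 h, 37 °C/5% CO2; luciferase reagent 10 min RT; luminescence.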
ELG1 genotox = induces genotoxicity in HEK293T cells with luciferase-tagged ELG1. HEK293T ELG1-luciferase reporter, luminescence, 16 h. 330,000 tested, 1.3% active. Potency, µM (highest dose often 46 µM), inactives show top-dose activity change, positive = activation, usual class: activators; note: % of control where 0% means no effect; nearly all actives have a fitted effect of over 60% in size
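Genotoxic stress is detected as increased luminescence from luciferase-tagged ELG1 in HEK293T cells, measured with ONE-Glo after a 16 hr treatment at 37 °C.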
NPC1 promoter act = NPC1 promoter activation | Huh7 NPC1 promoter luciferase reporter, 24 h | 320,000 tested, 2.4% active | AID 485313 | Potency, µM (highest dose often 9.22 µM), inactives show at the highest dose activation, hits mostly activators; note: % of control where 0% means no effect; nearly all actives have a fitted effect of over 60% in size
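Cells: Huh7 expressing luciferase under the NPC1 promoter, 1500/well. Seeded 2 h, compound added, incubated 24 h at 37 °C. Luciferase reagent, 10 min ambient, then luminescence.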
SMN2 splice up = enhancers of SMN2 splice variant expression; HEK293 SMN2-luciferase splicing reporter, luminescence, 30-36 h; Potency, µM (doses to about 46.1 µM), without a hit: top-dose activity change, positive = activation, usual class: activators; 210,000 tested, 2.8% active; AID 1458; note: % of control where 0% means no effect; nearly all actives have a fitted effect of over 55% in size
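HEK293 cells carry an SMN2 minigene-luciferase reporter in which exon 7 inclusion puts luciferase in frame. Cells were seeded at 2000 cells/well, attached for 10-12 hours, then exposed to compounds for 30-36 hours at 37C before ONE-Glo luminescence.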
FLuc counter = counter-screen for miR-21 project: firefly luciferase inhibitors or activators; Potency, µM (highest dose often 57.5 µM), without a hit: at the highest dose activity change, negative = inhibition, most hits filed as inhibitors; purified FLuc, Km substrates, luminescence inhibition; P08659; AID 588342; 360,000 tested, 6.9% active;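 note: plate controls were vehicle for no effect and reference inhibitor for full effect; nearly all actives have a fitted effect of over 55% in size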
Target sequence (P08659 whole entry, looked up): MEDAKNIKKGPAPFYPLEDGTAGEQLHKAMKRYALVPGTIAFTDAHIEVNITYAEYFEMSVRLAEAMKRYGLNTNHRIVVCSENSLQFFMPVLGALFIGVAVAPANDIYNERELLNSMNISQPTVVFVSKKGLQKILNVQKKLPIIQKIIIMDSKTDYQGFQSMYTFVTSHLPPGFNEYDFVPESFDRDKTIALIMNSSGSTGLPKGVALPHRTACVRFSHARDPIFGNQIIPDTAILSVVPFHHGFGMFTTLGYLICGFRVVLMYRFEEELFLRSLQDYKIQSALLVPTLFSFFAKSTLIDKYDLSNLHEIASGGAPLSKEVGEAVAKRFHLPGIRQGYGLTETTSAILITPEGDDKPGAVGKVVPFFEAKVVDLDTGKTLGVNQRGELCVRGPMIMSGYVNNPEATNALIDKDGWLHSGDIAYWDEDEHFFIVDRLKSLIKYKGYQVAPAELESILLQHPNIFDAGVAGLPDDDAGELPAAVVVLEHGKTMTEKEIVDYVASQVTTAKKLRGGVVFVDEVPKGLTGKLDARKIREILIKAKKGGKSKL
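Purified P. pyralis luciferase (10nM final) with 10uM D-luciferin and 10uM ATP (Km levels) in 50mM Tris acetate pH 7.5, 10mM Mg acetate, 0.01% Tween-20, 0.05% BSA; qHTS 6-point titration, ~60 µM downward; luminescence read.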
ELG1 repair inh = inhibitors of ELG1-dependent DNA repair in HEK293T cells. HEK293T ELG1-luciferase reporter, luminescence, 16 h; DNA damage induced by 5-fluorouridine. Potency, µM (series often up to 46.1 µM), for the others: top-dose activity change, negative = inhibition, most hits filed as inhibitors. 330,000 tested, 2.3% active. AID 504467; note: % is set by controls: 0 for no effect and ±100 for the full control effect; nearly all actives have a fitted effect of over 55% in size
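In this reporter screen, reduction of luminescence relative to DMSO vehicle indicated activity. Compounds and 5-fluorouridine were added together to 2,000 cells per well, incubated for 16 hr at 37 °C, then developed with ONE-Glo.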
Numbers without * were called inactive; ? = inconclusive; . = no result shown; [ ] = dose if it differs, or a comment. This is a sample that favours compounds with a hit; in the whole collection about 9.4% have one here. Calls come from the whole dose curve; as a rule, active = well fitted curve in the direction sought with a large enough effect; inconclusive = small, poorly fitted or top-dose-only effect, or another doubt; inactive = no such curve, though single readings can be large; an effect the other way counts as inactive or inconclusive. Potency is the fitted concentration of half-maximal effect.

SMILES	Rab9 promoter act	ELG1 genotox	NPC1 promoter act	SMN2 splice up	FLuc counter	ELG1 repair inh
CN(C)CCN(c1ccccn1)c1ccccn1	.	.	.	-18%[9.22 µM]	.	.
O=C(CN1C(=O)C2(SCC(=O)N2c2cccc(Cl)c2)c2ccccc21)NCCc1ccccc1 (centres undefined)	.	.	.	.	-10%	.
Cc1ccc(Cl)cc1N1CCN(C(=O)Cn2cnc3sc(C)c(S(=O)(=O)N4CCC(C)CC4)c3c2=O)CC1	.	.	.	5%	-3%	.
Cc1ccn2c(=O)c(C(=O)NCCc3ccc(S(N)(=O)=O)cc3)c(O)nc2c1	.	.	.	-1%	-4%	.
CC1CCc2nc(NC(=O)c3ccco3)sc2C1 (centres undefined)	0.28µM*	?	0.45µM*	-25%	0.3µM*	?
Nc1cc(N)nc(SCCOc2ccccc2F)n1	?	?	28%	13µM*	?	?
Cc1nc2c(c(C)c1CCC(=O)Nc1ccc(F)cc1)c(=O)n(C)c(=O)n2C	.	.	.	12%	0%	.
CCOc1ccc(/C=C/c2nc(C#N)c(NC3CCCCC3)o2)cc1	.	.	.	23%	1%	.
CC1CN=C(NC(=O)c2cccc([N+](=O)[O-])c2)S1 (centres undefined)	0.4µM*	?	0.5µM*	.	2.4µM*	?
O=C(Nc1cc(F)ccc1F)C1CCN(C(=O)c2cnn(-c3ccccc3)c2-n2cccc2)CC1	.	.	.	-18%	-1%	.
COC(=O)c1ccc(/C=C/C(=O)c2cccc(OC)c2)cc1	?	?	?	20%	9.5µM*	?
O=C(O)c1ccc(/C=N/NC(=O)c2ccc(F)cc2)cc1	1%	-2%	-6%	.	19µM*	2%
COc1ccc2nc(N3CCCC(C(=O)NCCc4ccc(OC)c(OC)c4)C3)sc2c1 (centres undefined)	2.8µM*	-10%	2.8µM*	.	8.5µM*	?
O=C(Nc1nc(-c2ccccn2)cs1)c1ncc(Cl)c(Cl)c1Cl	-2%	-10%	-5%	-10%	?	2%
CSc1cccc(NC(=O)C(c2ccccc2)N2Cc3ccccc3C2=O)c1 (centres undefined)	.	.	.	.	-11%	.
C(=N\n1cnnc1)/c1cccc(OCCOc2ccccc2)c1	1.4µM*	5%	2.8µM*	11µM*	?	?
O=C(NCCOc1ccccc1)c1cncc(Br)c1	?	16µM*	?	5%	?	?
O=C(/C=C/c1ccccc1)Nc1nc(-c2cccs2)ns1	.	.	.	.	0%	.
CC(C)CC(=O)/C(=C\c1ccc(Cl)cc1Cl)n1cncn1	-12%	?	-2%	-111%	-2%	21µM*
CCOC(=O)CNC(=O)N1CCc2cc(S(=O)(=O)N3CCC(C)CC3)ccc21	.	.	.	0%	-1%	.
Cc1cc(C)c(S(=O)(=O)N2CCN(CCN3C(=O)c4cccc5cccc(c45)C3=O)CC2)cc1[N+](=O)[O-]	1%	8%	-6%	-8%	-1%	3.7µM*
CC(C)c1cc(C(=O)Nc2sc3c(c2C#N)CCC3)no1	20%	0%	-2%	2%	3%	15%
C=CCn1c(=O)c2c3c(sc2n2c(Nc4ccc(C(=O)OCC)cc4)nnc12)CCCC3	0%	2%	-3%	-5%	9%	-17%
O=C(O)C(=O)/C(=C\c1cccc2ccccc12)c1ccc2ccccc2n1	7%	7%	-2%	7%	-1%	-14%
CCOc1ccc(N/C=C/C(=O)c2ccc3ccccc3c2)c([N+](=O)[O-])c1	2µM*	16%	2µM*	2.5µM*	0.85µM*	?
SMILES	Rab9 promoter act	ELG1 genotox	NPC1 promoter act	SMN2 splice up	FLuc counter	ELG1 repair inh
Cc1nn2c3c(cnc2c1-c1ccc(Cl)cc1)C(=O)CC(c1ccc(C(C)C)cc1)C3 (centres undefined)	.	.	.	6%	1%	.
COc1ccc(-n2ccn(Cc3ccccc3C)c(=O)c2=O)cc1	.	.	.	.	-3%	.
O=C(Oc1cccc(/C=N/Nc2nc(Nc3ccccc3)nc(N3CCOCC3)n2)c1)c1ccco1	0%	0%	7%	19%	7.6µM*	9.2µM*
Cc1ccc(NC(=O)C2C3CC4OC(=O)C2C4C3)cc1Cl (centres undefined)	2%	0%	3%	?	-12%	17%
COc1ccc(Cn2cc(C(=O)c3ccc(C)c(C)c3)c(=O)c3ccccc32)cc1	.	.	.	-34%	-15%	.
CCOC(=O)c1cc(S(=O)(=O)Nc2ccccc2)[nH]n1	.	.	.	.	-4%	.
O=C(Nc1ccc(Cl)cc1)C1CCCN(c2ncnc3c2nc2n3CCCCC2)C1 (centres undefined)	-4%	-11%	-3%	.	0%	23µM*
O=C(OCC(=O)N1CCc2ccccc21)c1c2c(nc3ccccc13)CCCC2	21%	-19%	8%	.	6.7µM*	?
Brc1ccc(-c2noc(-c3ccccn3)n2)o1	0.45µM*	?	0.56µM*	.	2.7µM*	?
Cc1ccc(C(=O)c2coc3ccc(OCC(=O)O)cc23)cc1	3%	3%	-2%	?	21µM*	19%
CN(C)c1ccc(C(CNC(=O)c2ccccc2F)N2CCc3ccccc32)cc1 (centres undefined)	.	.	.	.	4%	.
O=C(Nc1ccc(Cc2ccncc2)cc1)c1ccc(S(=O)(=O)N2CCOCC2)cc1	-19%	-5%	-14%	.	5%	13µM*
CCOC(=O)N1CCc2c(sc(NCc3ccc(OCC)cc3)c2C(=O)Nc2ccc(OC)cc2OC)C1	.	.	.	.	15µM*	.
CC(NC(=O)CSc1nc(-c2cccc(Cl)c2)nc2cc(=O)[nH]n12)c1nc2ccccc2n1C (centres undefined)	.	.	.	.	-6%	.
Cc1cc(N2CCOCC2)nc2ccc(NC(=O)CCC(=O)N3CCC(C)CC3)cc12	4.5µM*	7%	?	.	12µM*	?
CCOc1ccccc1N(C)C(=O)Cn1cnc2onc(-c3ccc(F)cc3)c2c1=O	.	.	.	.	-12%	.
CC1=C(C(=O)OC2CCCC(C)C2)C(c2ccccc2)NC(=O)N1 (centres undefined)	1µM*	-4%	-12%	.	1%	?
C=CCC(CC=C)(CNC(=O)C(=O)Nc1ccc(C)cc1)c1ccccc1	.	.	.	17%	-10%	.
CC1CCC(NC(=O)COC(=O)c2ccco2)CC1 (centres undefined)	-2%	-4%	1%	.	24µM*	?
O=C(C1CCCCC1)N(Cc1cccnc1)c1nc2c(F)cccc2s1	.	.	.	.	-9%	.
